According to PubChem BioAssay (Tox21):
Results filed as inconclusive are left out. Activity calls are given as the source filed them. The call rests on the fitted dose curve; in most records, active means well fitted activation curve with a large enough effect in the repeat runs; inconclusive means weak or mixed curves; inactive means flat fitted curve, though single readings scatter.

Assay: A CellTox Green Cytotoxicity Assay to monitor cytotoxicity in HEK293 cells - 40 hour (AID 1224871); further: nearly all actives have a fitted effect of over 45% in size
Conditions: CellTox Green fluorescence; series mostly up to 76.8 µM; cytotoxicity increase: at the top concentration
Description: National Center for Advancing Translational Sciences [NCATS]
NIH Chemical Genomics Center [NCGC]
U.S. Environmental Protection Agency [EPA]
National Institutes of Environmental Health Sciences [NIEHS]
National Toxicology Program [NTP]
Cell-based models are critical for drug discovery. Determining the natural cytotoxic effects resulting from test compounds is an essential research activity. A CellTox Green Cytotoxicity Assay to monitor cytotoxicity in real time of continues cell culture during 40 hours of the compound treatment was used to screen Tox21 10K library compounds in Hek293 cells. CellTox Green Cytotoxicity Assay is a nonlytic, homogeneous, biofluorescent method to measure cytotoxicity in cell culture after experimental manipulation. The assay system uses a proprietary asymmetric cyanine dye that is excluded from viable cells but preferentially stains the dead cell's DNA. […] Viable cells produce no appreciable increases in fluorescence. Therefore, the fluorescence signal produced by the binding interaction with dead cell DNA is proportional to cytotoxicity.
The mixture of Hek293 cell suspension and reagents were dispensed at 600cells/6 ul/well in 1536-well tissue culture treated black solid bottom plates using a Multidrop dispenser. After the assay plates were incubated at a 37 C/5% CO2 incubator for 5 hours, 23 nL of compounds dissolved in DMSO, positive and negative controls was transferred to the assay plate by a pintool work station. The plates were incubated at 37 C for 40 hours. The fluorescence intensity were measured at 0h, 8h, 16h, 24h, 32h and 40h time points using ViewLux plate reader during compound treatment.
On the % scale 0 is the no-effect control and ±100 the full control effect; potency means the concentration at half of the fitted maximal effect.

Structure (SMILES)	cytotoxicity increase	Potency
CC/C=C(\C)C=O	-18.3% (inactive)	
COc1cccc(-c2ccc(/C=C\CN3CCCCCC3)cc2Cl)c1		43.4 µM (active)
Cc1ccc2sc3cccc(C)c3c2c1	19% (inactive)	
O=[N+]([O-])c1ccc(O)c2ncccc12		9.52 µM (active)
C=C(C)C1CCC(C)CC1O (stereo not given)	-6.2% (inactive)	
N#CCCOCCC#N	-15.3% (inactive)	
O=c1[nH]cccc1O	8.3% (inactive)	
Cn1c(=O)[nH]c2ncn(C)c2c1=O	-3.93% (inactive)	
C=CC(C)(C)O	-13.7% (inactive)	
COCCC(=O)OC	-0.286% (inactive)	
Nc1ccc2c(S(=O)(=O)O)cccc2c1S(=O)(=O)O	-0.906% [at 35.3 µM] (inactive)	
CN(C)CCOc1ccc(/C(=C(/CCCl)c2ccccc2)c2ccccc2)cc1		45.8 µM (active)
CCOC(=O)[C@H](O)[C@@H](O)C(=O)OCC	-8.44% (inactive)	
Clc1cccc(Cl)n1	-10.5% (inactive)	
Oc1ccc(Cl)cc1C1CCCC1		49 µM (active)
C/C=C/C(=O)C1=C(C)C=CCC1(C)C	2.33% (inactive)	
C1CCSC1	-48.5% (inactive)	
Nc1ccc(Cl)c([N+](=O)[O-])c1	-1.31% (inactive)	
O=C1CCC(=O)N1	-34.7% (inactive)	
c1ccc(C[P+](c2ccccc2)(c2ccccc2)c2ccccc2)cc1		4.9 µM (active)

Structure (SMILES)	cytotoxicity increase	Potency
CCCOC(=O)c1ccc(O)cc1	1.49% (inactive)	
CC(c1cc(C(C)(C)C)cc(C(C)(C)C)c1O)c1cc(C(C)(C)C)cc(C(C)(C)C)c1O	15.1% (inactive)	
O=C1OC(=O)c2cc(-c3ccc4c(c3)C(=O)OC4=O)ccc21	3.42% (inactive)	
CC(=O)Nc1ccc(N=Nc2cc(C)ccc2O)cc1	-17% (inactive)	
CC(C)c1ccc2sc3ccccc3c(=O)c2c1	-9.81% (inactive)	
c1ccc(-c2ccc(C(c3ccccc3)n3ccnc3)cc2)cc1 (stereo not given)	15.2% [at 35.3 µM] (inactive)	
CCN(CC)c1ccc(C=O)cc1	-19.8% (inactive)	
Cc1ccc(S(=O)(=O)C(I)I)cc1		19.5 µM (active)
O=C(N[C@H](CO)[C@H](O)c1ccc([N+](=O)[O-])cc1)C(Cl)Cl	1.27% (inactive)	
NCc1ccco1	6.88% (inactive)	
COc1cc(/C=C/C(=O)CC(=O)/C=C/c2ccc(O)c(OC)c2)ccc1O		24.7 µM (active)
CC(O)(c1ccc(Cl)cc1)c1ccc(Cl)cc1		49 µM (active)
NCc1cccc(C2CCN(C(=O)c3ccc(C#Cc4ccccc4F)o3)CC2)c1		54.9 µM (active)
Cc1c[nH]c(=O)[nH]c1=O	-9.39% (inactive)	
O=c1cc[nH]cc1	-1.18% (inactive)	
ClC(c1ccccc1)(c1ccccc1)c1ccccc1	1.44% (inactive)	
CC(=O)CC(N)=O	-13.9% (inactive)	
CCOC(=O)[C@H](C)O	13.1% (inactive)	
Cc1cccc2c1ccc1ccccc12	14.5% (inactive)	
Cc1ccc(N=Nc2c(O)ccc3ccccc23)c(C)c1	-0.0323% [at 35.3 µM] (inactive)	
